Measurements: PubChem BioAssay (NCI)
Where “and” joins values, the source holds several entries; their conditions need not be identical. Equal values may be shown once. Compounds without any hit were thinned out: in the full panel of roughly 83,000, 20% have a hit.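 A percent growth of 40 corresponds to 60% growth inhibition; 0 means no net growth; -100 means all cells died. Active threshold: below 10.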 Calls of active or inactive are those of the source.

How the values were obtained:
Experiment in all cases: NCI-60 one-dose screen, 48 h (100 = growth as untreated, 0 = no growth, -100 = all killed)
HCT-15 colon = system: HCT-15 colon
HT29 colon = system: HT29 colon
SNB-75 CNS = system: SNB-75 CNS
SNB-19 CNS = system: SNB-19 CNS
U251 CNS = system: U251 CNS
PC-3 prostate = system: PC-3 prostate
SK-MEL-5 melanoma = system: SK-MEL-5 melanoma
UACC-62 melanoma = system: UACC-62 melanoma
LOX IMVI melanoma = system: LOX IMVI melanoma
SK-MEL-28 melanoma = system: SK-MEL-28 melanoma

CC(=O)Nc1ccc(O)cc1
growth (HCT-15 colon; 10 µM unless noted): 103% (inactive) and 109% (inactive) and 105% (inactive) | growth (HT29 colon; 10 µM unless noted): 99.8% (inactive) and 96.8% (inactive) and 108% (inactive) | growth (SNB-75 CNS; 10 µM unless noted): 99.8% (inactive) and 91.8% (inactive) and 104% (inactive) | growth (SNB-19 CNS; 10 µM unless noted): 101% (inactive) | growth (U251 CNS; 10 µM unless noted): 102% (inactive) and 106% (inactive) and 107% (inactive) | growth (PC-3 prostate; 10 µM unless noted): 90.4% (inactive) and 136% (inactive) and 97.6% (inactive) | growth (SK-MEL-5 melanoma; 10 µM unless noted): 98% (inactive) and 113% (inactive) and 112% (inactive) | growth (UACC-62 melanoma; 10 µM unless noted): 99.9% (inactive) and 102% (inactive) and 106% (inactive) | growth (LOX IMVI melanoma; 10 µM unless noted): 103% (inactive) and 101% (inactive) and 106% (inactive) | growth (SK-MEL-28 melanoma; 10 µM unless noted): 114% (inactive) and 66.2% (inactive) and 125% (inactive)

c1ccc(NCc2ccc3c(c2)OCO3)cc1
growth (HCT-15 colon; 10 µM unless noted): 108% (inactive) and 93% (inactive) | growth (HT29 colon; 10 µM unless noted): 103% (inactive) and 104% (inactive) | growth (SNB-75 CNS; 10 µM unless noted): 89.7% (inactive) and 95.8% (inactive) | growth (SNB-19 CNS; 10 µM unless noted): 99% (inactive) | growth (U251 CNS; 10 µM unless noted): 99.3% (inactive) and 93.3% (inactive) | growth (PC-3 prostate; 10 µM unless noted): 96.1% (inactive) and 93.6% (inactive) | growth (SK-MEL-5 melanoma; 10 µM unless noted): 100% (inactive) | growth (UACC-62 melanoma; 10 µM unless noted): 110% (inactive) and 100% (inactive) | growth (LOX IMVI melanoma; 10 µM unless noted): 106% (inactive) and 98.9% (inactive) | growth (SK-MEL-28 melanoma; 10 µM unless noted): 120% (inactive) and 105% (inactive)

CCOC(=O)c1sc(N)nc1-c1ccccc1
growth (HCT-15 colon; 10 µM unless noted): 97.3% (inactive) | growth (HT29 colon; 10 µM unless noted): 96.8% (inactive) | growth (SNB-75 CNS; 10 µM unless noted): 94.7% (inactive) | growth (SNB-19 CNS; 10 µM unless noted): 109% (inactive) | growth (U251 CNS; 10 µM unless noted): 98.8% (inactive) | growth (PC-3 prostate; 10 µM unless noted): 98% (inactive) | growth (SK-MEL-5 melanoma; 10 µM unless noted): 100% (inactive) | growth (UACC-62 melanoma; 10 µM unless noted): 112% (inactive) | growth (LOX IMVI melanoma; 10 µM unless noted): 95.5% (inactive) | growth (SK-MEL-28 melanoma; 10 µM unless noted): 109% (inactive)

CCc1ccccc1-n1c(N)c(C#N)c(-c2ccc(OC)c(OC)c2)c(C#N)c1=O
growth (HCT-15 colon; 10 µM): 101% (inactive) | growth (HCT-15 colon; 100 µM): 81.2% (inactive) | growth (HT29 colon; 10 µM): 110% (inactive) | growth (HT29 colon; 100 µM): 102% (inactive) | growth (SNB-75 CNS; 10 µM): 98% (inactive) | growth (SNB-75 CNS; 100 µM): -43% (active) | growth (SNB-19 CNS; 10 µM): 104% (inactive) | growth (SNB-19 CNS; 100 µM): 10.5% (inactive) | growth (U251 CNS; 10 µM): 101% (inactive) | growth (U251 CNS; 100 µM): 8.35% (active) | growth (PC-3 prostate; 10 µM): 110% (inactive) | growth (PC-3 prostate; 100 µM): 14.2% (inactive) | growth (SK-MEL-5 melanoma; 10 µM): 113% (inactive) | growth (SK-MEL-5 melanoma; 100 µM): 67.1% (inactive) | growth (UACC-62 melanoma; 10 µM): 105% (inactive) | growth (UACC-62 melanoma; 100 µM): 35% (inactive) | growth (LOX IMVI melanoma; 10 µM): 104% (inactive) | growth (LOX IMVI melanoma; 100 µM): 57.8% (inactive) | growth (SK-MEL-28 melanoma; 10 µM): 124% (inactive) | growth (SK-MEL-28 melanoma; 100 µM): 54% (inactive)

CC1=C(/C=C/C(C)=C/C=C/C(C)=C/C(=O)Nc2ccc(O)cc2)C(C)(C)CCC1
growth (HCT-15 colon; 10 µM unless noted): 57% (inactive) | growth (HT29 colon; 10 µM unless noted): 34.6% (inactive) | growth (SNB-75 CNS; 10 µM unless noted): 57.6% (inactive) | growth (SNB-19 CNS; 10 µM unless noted): 80.2% (inactive) | growth (U251 CNS; 10 µM unless noted): 66.8% (inactive) | growth (PC-3 prostate; 10 µM unless noted): 52.2% (inactive) | growth (SK-MEL-5 melanoma; 10 µM unless noted): 43.9% (inactive) | growth (UACC-62 melanoma; 10 µM unless noted): 22% (inactive) | growth (LOX IMVI melanoma; 10 µM unless noted): 2.64% (active) | growth (SK-MEL-28 melanoma; 10 µM unless noted): 61.7% (inactive)

COc1cc(NS(C)(=O)=O)ccc1Nc1c2ccccc2nc2c(C)cccc12
growth (HCT-15 colon; 10 µM unless noted): 7.59% (active) and 0.251% (active) | growth (HT29 colon; 10 µM unless noted): -36.8% (active) and 0.935% (active) | growth (SNB-75 CNS; 10 µM unless noted): -7.95% (active) and -6.77% (active) | growth (SNB-19 CNS; 10 µM unless noted): 19.8% (inactive) and 25.2% (inactive) | growth (U251 CNS; 10 µM unless noted): -3.95% (active) and -7.3% (active) | growth (PC-3 prostate; 10 µM unless noted): 17.8% (inactive) and 28.4% (inactive) | growth (SK-MEL-5 melanoma; 10 µM unless noted): -29.9% (active) and 2.9% (active) | growth (UACC-62 melanoma; 10 µM unless noted): 1.52% (active) and 23.3% (inactive) | growth (LOX IMVI melanoma; 10 µM unless noted): -49.9% (active) and -3.55% (active) | growth (SK-MEL-28 melanoma; 10 µM unless noted): 21.6% (inactive) and 21% (inactive)

Cc1cc(O)c(C(C)C)cc1S(=O)(=O)O (tested in a mixture with another compound)
growth (HCT-15 colon; 10 µM unless noted): 96.7% (inactive) and 7.09% (active) and 99.5% (inactive) | growth (HT29 colon; 10 µM unless noted): 100% (inactive) and -3.9% (active) and 109% (inactive) | growth (SNB-75 CNS; 10 µM unless noted): 84.1% (inactive) and 10.4% (inactive) and 80.2% (inactive) | growth (SNB-19 CNS; 10 µM unless noted): 103% (inactive) and 35.4% (inactive) and 100% (inactive) | growth (U251 CNS; 10 µM unless noted): 90.3% (inactive) and 9.28% (active) and 102% (inactive) | growth (PC-3 prostate; 10 µM unless noted): 96.1% (inactive) and 19.8% (inactive) and 81.7% (inactive) | growth (SK-MEL-5 melanoma; 10 µM unless noted): 96.6% (inactive) and -34% (active) and 99.9% (inactive) | growth (UACC-62 melanoma; 10 µM unless noted): 87.4% (inactive) and 32.5% (inactive) and 91.3% (inactive) | growth (LOX IMVI melanoma; 10 µM unless noted): 92.1% (inactive) and 0.911% (active) and 107% (inactive) | growth (SK-MEL-28 melanoma; 10 µM unless noted): 110% (inactive) and 40.6% (inactive) and 107% (inactive)
